# Experimental data as given in PubChem BioAssay.
# The source made the active and inactive calls. Unless noted, no stated cut-off is given here; in the data, active means inhibition above about 80%; inactive means the rest.
# Columns and labels:
# [1] = LFS_MB_P medulloblastoma growth inhibition, cell-based, chromothripsis tumors, cisplatin or BGB combos (AID 1671449); conditions: LFS_MB_P medulloblastoma cells;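 further: cells exposed for 96 hours; 0% = vehicle DMSO and 100% = killing by high DMSO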
# [2] = HDN33 neuroblastoma growth inhibition, cell-based, chromothripsis tumors, cisplatin or BGB combos (AID 1671450); conditions: HDN33 neuroblastoma cells, stronger effect = higher value;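 further: cells exposed to compound for four days; 0% = vehicle DMSO and 100% = cell killing by high DMSO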
# [3] = ICB984 medulloblastoma cell growth inhibition, synergistic combos for chromothripsis tumors, cisplatin or BGB combos (AID 1671451; call rule not given here;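 further: cells exposed for 96 hours before readout; 0% = vehicle DMSO and 100% = killing by high DMSO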); conditions: ICB984 medulloblastoma cells, drug combinations, stronger effect = higher value
# [4] = LFS_MB_1R medulloblastoma cell growth inhibition, synergistic combos for chromothripsis tumors, cisplatin or BGB combos (AID 1671452); conditions: LFS_MB_1R medulloblastoma cells, stronger effect = higher value;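 further: cells exposed for 96 hours before readout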
# [5] = HTB85 osteosarcoma cell growth inhibition, synergistic combos for chromothripsis tumors, BGB or cisplatin IC20 combos (AID 1671453); conditions: HTB85 osteosarcoma cells, drug combinations, stronger effect = higher value;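 further: cells exposed for 96 hours before readout; 0% = vehicle DMSO and 100% = high DMSO killing control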
# [6] = CRL2098 osteosarcoma cell growth inhibition, synergistic combos for chromothripsis tumors, BGB or cisplatin IC20 combos (AID 1671454); conditions: CRL2098 osteosarcoma cells, drug combinations, stronger effect = higher value;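 further: cells exposed for 96 h before readout; 0% = vehicle DMSO and 100% = killing by high DMSO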
# [7] = HD-MB03 medulloblastoma cell growth inhibition, synergistic combos for chromothripsis tumors, BGB or cisplatin IC20 combos (AID 1671455; in the data active means inhibition above about 83%;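 further: 0% = vehicle DMSO and 100% = high DMSO as cytotoxic control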); conditions: HD-MB03 medulloblastoma cells, stronger effect = higher value
# [8] = UWB1.289 ovarian carcinoma cell growth inhibition, synergistic combos for chromothripsis tumors, BGB or cisplatin combos (AID 1671456); conditions: UWB1.289 ovarian carcinoma cells, stronger effect = higher value;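 further: cells exposed to compound for four days; 0% = vehicle DMSO and 100% = killing by high DMSO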
# [9] = LFS_MB_2R medulloblastoma cell growth inhibition, synergistic combos for chromothripsis tumors, cisplatin combos (AID 1671457); conditions: LFS_MB_2R medulloblastoma cells, stronger effect = higher value;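 further: cells exposed to compound for four days before readout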
# [10] = MDA-MB-436 breast carcinoma cell growth inhibition, synergistic combos for chromothripsis tumors, BGB or cisplatin combos (AID 1671458; call rule not given here;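 further: cells exposed for 96 hours; 0% = vehicle DMSO and 100% = killing by high DMSO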); conditions: MDA-MB-436 breast carcinoma growth inhibition, drug combinations, stronger effect = higher value
# [11] = UWB1.289_BRCA1 ovarian cancer growth, cell-based, BGB or cisplatin combinations (AID 1671459); conditions: UWB1.289 BRCA1 ovarian carcinoma, drug combinations, stronger effect = higher value
# [12] = human astrocyte viability loss, single and combined drugs, cytotoxicity control for chromothriptic childhood tumor combination screen, cell-based, BGB or cisplatin IC20 combos (AID 1671460); conditions: Human astrocytes, drug combinations, stronger effect = higher value;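 further: cells exposed to compounds for 96 hours before viability readout; 0% = vehicle and 100% = killing control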
# [13] = growth inhibition of BT084 medulloblastoma cells, cell-based, ICGC_MB145, cisplatin and BGB IC40 combos (AID 1671461); conditions: drug combinations, stronger effect = higher value;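 further: cells exposed to drugs for 96 hours; 0% = vehicle DMSO and 100% = high DMSO full killing control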
# [14] = growth inhibition of RCMB18 medulloblastoma cells, cell-based, cisplatin and BGB IC40 combos (AID 1671462); conditions: stronger effect = higher value;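 further: cells exposed to compound for four days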
# [15] = growth inhibition of CRL1545 osteosarcoma cells, cell-based, cisplatin and BGB IC20 combos (AID 1671464); conditions: stronger effect = higher value;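 further: cells exposed to compound for 96 hours before readout; 0% = vehicle DMSO and 100% = high DMSO killing control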
# [16] = measured here: combination with BGB IC40, at 0.05 µM
# [17] = measured here: with BGB IC20 combination, at 0.5 µM
# [18] = measured here: with cisplatin IC20 combination, at 0.5 µM
# [19] = measured here: combination with cisplatin, at 0.5 µM
# [20] = measured here: combination with cisplatin, at 5 µM
compound,measurement,setting,value
Cc1ccc([N+](=O)[O-])cc1S(=O)(=O)N(C)/N=C\c1cnc2ccc(Br)cn12,inhibition,"[1]; at 0.5 µM, stronger effect = higher value",61.9% (inactive)
same,inhibition,"[1]; measured here: combination with BGB IC20, at 0.005 µM",-13.3%
same,inhibition,"[1]; measured here: combination with BGB IC40, at 0.005 µM",-40.2%
same,inhibition,[1]; [16],-31.8%
same,inhibition,"[1]; measured here: combination with cisplatin, at 0.5 µM, stronger effect = higher value",56.3%
same,inhibition,"[1]; measured here: combination with cisplatin, at 5 µM, stronger effect = higher value",118%
same,inhibition,"[2]; BGB combo, at 5 µM",99.2%
same,inhibition,[2]; at 0.5 µM,94.3% (active)
same,inhibition,"[2]; cisplatin combo, at 5 µM",99.5%
same,inhibition,[2]; [17],94%
same,inhibition,[2]; [18],93.5%
same,inhibition,"[2]; single agent, at 5 µM",99.5%
same,inhibition,"[3]; BGB IC20 combo, at 0.005 µM",97.1%
same,inhibition,"[3]; BGB IC40 combo, at 0.005 µM",95.5%
same,inhibition,"[3]; BGB IC40 combo, at 0.05 µM",97.1%
same,inhibition,[3]; at 0.5 µM,-13.8% (inactive)
same,inhibition,"[3]; cisplatin combo, at 0.05 µM",97%
same,inhibition,"[3]; cisplatin combo, at 0.5 µM",-12.8%
same,inhibition,"[3]; cisplatin combo, at 5 µM",-10.7%
same,inhibition,"[3]; measured here: 5 uM single agent, at 5 µM",-35%
same,inhibition,[4]; at 0.5 µM,97.7% (active)
same,inhibition,[4]; [16],22.2%
same,inhibition,[4]; [19],94.2%
same,inhibition,[4]; [20],99.5%
same,inhibition,[5]; at 0.5 µM,95.7% (active)
same,inhibition,"[5]; measured here: with BGB IC20, at 0.5 µM",97.6%
same,inhibition,"[5]; measured here: with BGB IC20, at 5 µM",99.7%
same,inhibition,"[5]; measured here: with cisplatin IC20, at 0.5 µM",99.5%
same,inhibition,"[5]; measured here: with cisplatin IC20, at 5 µM",99.8%
same,inhibition,"[5]; single agent, at 5 µM",99.8%
same,inhibition,[6]; at 0.5 µM,94.2% (active)
same,inhibition,"[6]; measured here: combination with BGB at IC20, at 0.5 µM",89.1%
same,inhibition,"[6]; measured here: combination with cisplatin at IC20, at 0.5 µM",96.8%
same,inhibition,[7]; at 0.5 µM,92.1% (active)
same,inhibition,"[7]; measured here: combo with BGB at IC20, at 0.5 µM",88.3%
same,inhibition,"[7]; measured here: combo with cisplatin at IC20, at 0.5 µM",94.9%
same,inhibition,[8]; at 0.5 µM,64.8% (inactive)
same,inhibition,"[8]; measured here: inhibition with BGB combination, at 0.05 µM",-16.8%
same,inhibition,"[8]; measured here: inhibition with cisplatin combination, at 0.05 µM",-30.8%
same,inhibition,[9]; at 0.5 µM,89.4% (active)
same,inhibition,[9]; [19],92.7%
same,inhibition,[9]; [20],91.4%
same,inhibition,[10]; at 0.5 µM,79.4% (inactive)
same,inhibition,"[10]; measured here: BGB combination, at 0.5 µM",72.5%
same,inhibition,"[10]; measured here: BGB combination, at 5 µM",55.5%
same,inhibition,"[10]; measured here: cisplatin combination, at 0.5 µM",86.1%
same,inhibition,"[10]; measured here: cisplatin combination, at 5 µM",74.6%
same,inhibition,"[11]; BGB combination, concentration series, at 5 µM",89.5%
same,inhibition,[11]; at 0.5 µM,74.9% (inactive)
same,inhibition,"[11]; cisplatin combination, concentration series, at 5 µM",96.2%
same,inhibition,[12]; at 0.5 µM,80.6% (active)
same,inhibition,"[12]; measured here: combo with BGB IC20, at 0.5 µM",72.4%
same,inhibition,"[12]; measured here: combo with cisplatin IC20, at 0.5 µM",82.6%
same,inhibition,[13]; at 0.5 µM,-3% (inactive)
same,inhibition,"[13]; cisplatin combination, at 0.5 µM",-27.5%
same,inhibition,"[13]; cisplatin combination, at 5 µM",-30.7%
same,inhibition,"[13]; measured here: BGB IC40 combination 0.05 uM, at 0.05 µM",-4.87%
same,inhibition,"[13]; single agent, at 5 µM",-15.9%
same,inhibition,[14]; at 0.5 µM,67.8% (inactive)
same,inhibition,"[14]; cisplatin combo, at 5 µM",70%
same,inhibition,"[14]; measured here: BGB IC40 combination, at 0.05 µM",19.8%
same,inhibition,[14]; [19],52.5%
same,inhibition,"[14]; single agent, at 5 µM",76%
same,inhibition,[15]; at 0.5 µM,98% (active)
same,inhibition,[15]; [17],98.1%
same,inhibition,[15]; [18],97.9%
same,inhibition,"[15]; single agent, at 0.05 µM",-77.2%
same,inhibition,"[15]; single agent, at 5 µM",100%
